# Screening results (PubChem BioAssay)
# An excerpt weighted towards active compounds, which were near 2.7% of everything screened.
# Neddyl block: cullin neddylation inhibition; P61081+Q13564; TR-FRET cullin neddylation, biochemical; calls only at 25 µM; 360,000 tested, 0.58% active; AID 651699; in the data active = inhibition above about 36%
# FAS TE block: inhibitors of human fatty acid synthase thioesterase domain | P49327 | recombinant FAS-TE, OMFH fluorogenic substrate, fluorescence endpoint | inhibition, % at 15 µM | 360,000 tested, 0.67% active | AID 602261;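 active = compounds whose normalised, plate-corrected inhibition of enzyme fluorescence in the single-dose primary screen is 50% or more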
# PfG6PD inh: PfG6PD (Plasmodium falciparum) enzyme inhibition; PfGluPho enzyme, NADPH resazurin-diaphorase fluorescence; inhibition, % at 20 µM; 350,000 tested, 0.78% active; AID 504690;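 active = inhibition reaching at least a set limit at 20 µM in the primary screen, cut at about 59% in these data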
# proKLK7 act: activators of human kallikrein-7 zymogen. 370,000 tested, 0.9% active. P49862. AID 652039. purified proKLK7, EDANS-DABCYL substrate fluorescence; 100% is mature enzyme control, 0% vehicle. activation, % at 7 µM;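 active = activation above the mean of all tested compounds plus 3 SD, computed per campaign excluding outliers beyond control limits, cut at about 13% in these data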
# Target sequence (P49862 whole entry, looked up): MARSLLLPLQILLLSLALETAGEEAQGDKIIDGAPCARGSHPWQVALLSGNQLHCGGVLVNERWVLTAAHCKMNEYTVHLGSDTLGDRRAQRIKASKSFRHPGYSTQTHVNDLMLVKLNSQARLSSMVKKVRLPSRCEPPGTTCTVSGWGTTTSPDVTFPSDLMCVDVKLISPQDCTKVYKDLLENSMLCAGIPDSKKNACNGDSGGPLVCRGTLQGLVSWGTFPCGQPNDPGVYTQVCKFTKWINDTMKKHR
# KLK7 act conf: confirmation of human kallikrein-7 zymogen activators; activation, % at 7 µM; AID 686949; 3,200 tested, 68% active; purified proKLK7, EDANS-DABCYL substrate fluorescence; scaled: vehicle 0, mature enzyme 100; shares compounds with proKLK7 act;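 active = activation, as change over the incubation, above the mean of all tested compounds plus 3 SD, cut at about 13% in these data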
# EDANS-DABCYL int: fluorescence interference counter-screen for KLK7 activators. shares compounds with proKLK7 act. EDANS-DABCYL substrate fluorescence interference, no enzyme, 4 h; solvent 0%, active enzyme control 100%. activation, % at 7 µM. 3,200 tested, 80% active;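 active = activation above the all-compound mean plus 3 SD, ignoring values outside control-based bounds, cut at about 4.8% in these data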;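 also: value is the 4 h activation minus the activation read at time zero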
# A number is an active result; 0 = inactive; - = no result shown.
SMILES,Neddyl block,FAS TE block,PfG6PD inh,proKLK7 act,KLK7 act conf,EDANS-DABCYL int
O=C(NCCN1CCOCC1)c1ccc2c(c1)N(Cc1ccccc1)CCS2,-,0,0,21,0,0
CCN1C(=O)[C@H]2[C@@H](c3ccc(C)cc3)N3C(=O)N(c4cccc(F)c4)C(=O)[C@@]3(Cc3ccc(Cl)cc3)[C@H]2C1=O,0,0,0,0,-,-
CCOC(=O)c1cc2nc(-c3ccco3)cc(C(F)(F)F)n2n1,-,0,0,19,0,0
COc1ccc(S[C@]2(C(=O)N3CCCC3)CC(=O)N(C(=O)/C=C/c3ccccc3)[C@@H]2c2ccc(OC)cc2)cc1,-,-,-,0,-,-
O=C(Nc1ccc(NC(=O)c2ccco2)c(Cl)c1)c1ccccc1,0,0,0,0,-,-
O=C(CCCCCn1c(=S)[nH]c2ccc(N3CCOCC3)cc2c1=O)NCc1cccc(Cl)c1,-,0,0,16.5,0,0
Cc1c(C)c2c(OCC(=O)N3CCC(O)CC3)cc3c(c2oc1=O)CCC(C)(C)O3,-,0,0,42,69,73
Nc1cccc([N+](=O)[O-])c1,0,0,0,0,-,-
CC(C)C1Cc2[nH]c(=S)[nH]c(=O)c2C(c2ccc(Cl)cc2)O1 (stereo unspecified),0,0,-,0,-,-
COc1ccc(C2C(C(=O)N3CCN(C=O)CC3)CC(=O)N2c2ccc(OC)cc2)cc1 (stereo unspecified),-,-,-,0,-,-
Nc1[nH]c2ccccc2c1C(=O)NC1CC1,-,-,-,0,-,-
O=C(O)c1cccc(S(=O)(=O)Nc2ccccc2Oc2ccccc2)c1,0,0,0,0,-,-
Cc1cc(NCCN2CCOCC2)n2nc(C)c(-c3ccccc3)c2n1,0,0,0,0,-,-
CCN(CC)C(=O)c1cc2c(=O)n3cccc(C)c3nc2n1C,-,0,0,22.4,15.0,20.8
Cc1ccc(S(=O)(=O)N2CCOCC2)cc1C(=O)Nc1nc(-c2cccnc2)cs1,0,0,0,0,-,-
Fc1ccccc1-c1n[nH]c(=S)n1N=Cc1ccc(OCc2ccccc2)cc1,-,-,-,0,-,-
CCOC(=O)C1=C(C)OC(N)=C(C#N)C1c1cc2c(cc1[N+](=O)[O-])OCO2 (stereo unspecified),-,0,0,28.7,15.2,15.0
CCCCOc1ccc(N2C(=O)CC(N(O)c3ccccc3)C2=O)cc1 (stereo unspecified),0,0,0,33,36,33
O=C(OCCN1CCN(C2CN(Cc3cn(Cc4ccccc4Cl)nn3)S(=O)(=O)C2)CC1)c1cc2ccccc2o1 (stereo unspecified),-,-,-,0,-,-
CN(C(=O)c1ccncc1)c1nnc(-c2ccccn2)s1,0,0,0,64.1,88.2,81.1
O=C(NCc1ccccc1)c1cnc(Cc2c[nH]c3ccccc23)c(I)c1,0,0,-,0,-,-
O=c1c2cc(N3CCOCC3)ccc2[nH]c(=S)n1CC1CCCO1 (stereo unspecified),-,0,0,31.8,0,4.7
CNC(=O)COc1ccccc1C(=O)Nc1ccc2c(c1)oc1ccccc12,0,0,0,54.7,0,0
Cc1cccc(C)c1N1C(=O)CC(N(O)c2ccccc2)C1=O (stereo unspecified),0,0,0,277,224,254
Cc1cccc(C)c1NC(=O)C(c1ccc(C#N)cc1)n1c(=O)c(-c2cc3ccccc3[nH]2)nc2ccccc21 (stereo unspecified),-,-,-,0,-,-
SMILES,Neddyl block,FAS TE block,PfG6PD inh,proKLK7 act,KLK7 act conf,EDANS-DABCYL int
COc1ccc(C(=O)O[C@@H]2CCC[C@@]3(C(=O)N(Cc4ccccc4)c4ccccc43)[C@H]2NC(=O)CCc2ccccc2)cc1OC,-,-,-,0,-,-
O=C(Nc1nccs1)c1ccc(N2CCOCC2)c([N+](=O)[O-])c1,0,0,0,13.1,0,0
Cc1cccn2c(=O)c3cc(C(=O)NCCN4CCOCC4)c(=N)n(Cc4ccc(F)cc4)c3nc12,-,0,0,17,0,0
COc1cc2c(C#N)c(N3CCOCC3)nc(N)c2c(N)n1,0,0,0,22,21,23
COc1ccc(COc2cc(-c3cccc(OC)c3)nc3ccc(NC(C)=O)cc23)cc1,0,0,0,17.9,0,0
CC[C@H](CCCCCCCn1ccc2ccccc21)CCC(=O)N(c1ccccc1)c1ccccc1,-,-,-,0,-,-
NC(=S)N/N=C/c1ccccc1OC(=O)c1cc2ccccc2oc1=O,0,0,0,42,228,200
O=C1NCCN1CCN1C(=O)c2ccccc2NC1c1ccccc1 (stereo unspecified),-,0,0,20,30,33
O=C1c2ccccc2NC(c2ccc(-c3cccs3)o2)N1O (stereo unspecified),-,0,0,19,0,7.4
COc1ccccc1C1CC(c2ccc(Br)cc2)=NN1C(=O)c1cccnc1 (stereo unspecified),0,0,0,0,-,-
O=S1(=O)C=CCN1Cc1cn(Cc2cccc(Cl)c2)nn1,-,-,-,0,-,-
COc1ccc(-c2cc(-c3ccccc3)n3ncnc3n2)cc1,-,0,0,30,25,0
COC(=O)c1ccc2c(CCO)c[nH]c2c1,-,0,0,16,0,12
CCN1CCCC1Cn1cnc2c([nH]c3ccc(Cl)cc32)c1=O (stereo unspecified),0,0,0,0,-,-
Cc1ccc(Cn2cc(CN(C3CC3)S(=O)(=O)c3ccccc3Br)nn2)cc1,-,-,-,0,-,-
C[C@H](O)[C@@H]1C(=O)N2CCc3c([nH]c4ccccc34)[C@@H]2C[C@@H]1N(C)C(=O)Nc1ccccc1,-,0,0,26,0,6.5
COc1ccc(-n2c(COc3ccccc3)nnc2SCC(=O)Nc2ccc3c(c2)OCCO3)cc1,-,-,-,0,-,-
C[C@H](O)[C@@H]1CN2CCc3c([nH]c4ccccc34)[C@@H]2C[C@@H]1N(C)C(=O)Nc1ccc(F)cc1,0,0,0,16,0,0
COc1ccc(/C=N/Nc2cc(C)nc3ccccc23)cc1,-,0,0,0,-,-
CC1(C)CC(=O)N(CC(=O)N2CCN(Cc3ccccc3)CC2)c2ccccc2S1(=O)=O,-,-,-,0,-,-
COc1ccc(C2CC(c3ccccc3)=NN2C(=O)COC(=O)CNC(=O)c2ccccc2)cc1 (stereo unspecified),0,0,0,0,-,-
CCCCOc1ccc(C(=O)NC2CCCCN(CC)C2=O)cc1 (stereo unspecified),-,-,-,0,-,-
C[C@@H]1C(c2ccc(F)cc2)=NN(c2ccccc2)[C@H]1C(=O)N1CCOC1=O,0,0,0,21,13,24
Cc1ccc(S(=O)(=O)NC(CC(C)C)C(=O)Oc2ccc3c4c(c(=O)oc3c2)CCC4)cc1 (stereo unspecified),-,0,0,49,90,77
CCN(C(=O)c1cc2c(=O)n3cccc(C)c3nc2s1)C1CCCCC1,-,0,0,0,-,-
O=C1C(C2=NC(c3ccccn3)C3C(=O)N(c4ccccc4)C(=O)C23)=C(O)c2ccccc21 (stereo unspecified),0,0,0,24.5,0,0
C[C@H](O)[C@@H]1C(=O)N2CCc3c([nH]c4ccccc34)[C@@H]2C[C@@H]1N(C)C(=O)Nc1ccc(Br)cc1,-,-,-,37,0,0
